# PMC7862700, “An all-to-all approach to the identification of sequence-specific readers for epigenetic DNA modifications on cytosine”
# Assays:
# Test in all cases: DAPPL (digital affinity profiling via proximity ligation, sequencing); 10 mM Tris-HCl pH 7.5, 50 mM NaCl, 1 mM DTT, 4% glycerol, room temperature, 30 min; GST-TFs on glutathione beads, 16-mer random dsDNA library, 0.1% formaldehyde crosslink after washing; high values mean tight binding
# FLI1 = target: T1, FLI1 (Homo sapiens, UniProt Q01543 1-452); conditions: protein: recombinant; tags: N-terminal GST; dsDNA, one strand shown
# T1 sequence: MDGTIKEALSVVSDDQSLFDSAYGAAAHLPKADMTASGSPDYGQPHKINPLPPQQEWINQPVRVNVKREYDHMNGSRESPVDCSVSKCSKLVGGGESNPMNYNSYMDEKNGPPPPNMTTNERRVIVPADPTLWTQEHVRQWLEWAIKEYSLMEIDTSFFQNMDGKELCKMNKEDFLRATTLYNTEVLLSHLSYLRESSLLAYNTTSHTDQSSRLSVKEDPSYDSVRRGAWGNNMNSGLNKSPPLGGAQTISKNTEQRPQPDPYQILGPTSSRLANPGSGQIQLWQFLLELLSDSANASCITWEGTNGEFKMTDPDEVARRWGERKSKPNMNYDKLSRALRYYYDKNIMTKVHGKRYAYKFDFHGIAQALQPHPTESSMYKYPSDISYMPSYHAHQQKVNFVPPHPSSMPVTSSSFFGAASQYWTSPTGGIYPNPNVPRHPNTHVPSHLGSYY
# In short: (§1)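 Pools of DNA-barcoded human transcription factors, expressed in yeast as GST fusions on glutathione beads and combined with a tag-only sample, were incubated with 200 nmole of a 16-mer random double-stranded DNA library. Incubation took 30 min at room temperature in Tris/NaCl/DTT/glycerol buffer and was followed by washing, 0.1% formaldehyde crosslinking, proximity ligation (BsaI/T4 ligase, 1 h, 37 °C), PCR amplification and sequencing on an Illumina NextSeq500. Binding signal is the ratio of a hexamer's read frequency for a factor to its frequency for the tag-only sample.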
# ELK1 = target: T2, ELK1 (Homo sapiens, UniProt P19419 1-428); conditions: protein: recombinant; tags: N-terminal GST; dsDNA, one strand shown
# T2 sequence: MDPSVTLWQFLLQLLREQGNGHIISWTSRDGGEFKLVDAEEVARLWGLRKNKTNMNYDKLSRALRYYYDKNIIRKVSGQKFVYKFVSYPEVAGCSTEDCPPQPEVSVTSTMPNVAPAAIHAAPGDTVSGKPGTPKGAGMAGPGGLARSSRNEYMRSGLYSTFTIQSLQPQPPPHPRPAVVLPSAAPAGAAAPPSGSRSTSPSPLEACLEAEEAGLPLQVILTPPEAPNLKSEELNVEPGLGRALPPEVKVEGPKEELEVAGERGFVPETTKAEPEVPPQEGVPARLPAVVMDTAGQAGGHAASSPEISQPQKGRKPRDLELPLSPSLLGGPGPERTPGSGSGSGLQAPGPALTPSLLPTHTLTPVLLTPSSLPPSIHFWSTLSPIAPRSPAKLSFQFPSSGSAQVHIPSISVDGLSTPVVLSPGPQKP
# In short: as §1
# GABPA = target: T3, GABPA (Homo sapiens, UniProt Q06546 1-454); conditions: protein: recombinant; tags: N-terminal GST; dsDNA, one strand shown
# T3 sequence: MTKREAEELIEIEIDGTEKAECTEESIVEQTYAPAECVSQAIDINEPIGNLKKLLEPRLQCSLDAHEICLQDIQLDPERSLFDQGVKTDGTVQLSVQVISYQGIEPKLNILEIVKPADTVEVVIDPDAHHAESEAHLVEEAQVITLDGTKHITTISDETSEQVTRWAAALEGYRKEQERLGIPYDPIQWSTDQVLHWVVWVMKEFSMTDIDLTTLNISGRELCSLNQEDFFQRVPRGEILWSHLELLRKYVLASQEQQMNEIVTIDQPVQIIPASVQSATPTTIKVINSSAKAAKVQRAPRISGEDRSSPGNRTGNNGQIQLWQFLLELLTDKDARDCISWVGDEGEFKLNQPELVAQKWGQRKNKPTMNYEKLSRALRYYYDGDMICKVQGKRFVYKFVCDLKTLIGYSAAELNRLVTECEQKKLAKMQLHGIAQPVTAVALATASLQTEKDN
# In short: as §1
# ERG = target: T4, ERG (Homo sapiens, UniProt P11308 1-479); conditions: protein: recombinant; tags: N-terminal GST; dsDNA, one strand shown
# T4 sequence: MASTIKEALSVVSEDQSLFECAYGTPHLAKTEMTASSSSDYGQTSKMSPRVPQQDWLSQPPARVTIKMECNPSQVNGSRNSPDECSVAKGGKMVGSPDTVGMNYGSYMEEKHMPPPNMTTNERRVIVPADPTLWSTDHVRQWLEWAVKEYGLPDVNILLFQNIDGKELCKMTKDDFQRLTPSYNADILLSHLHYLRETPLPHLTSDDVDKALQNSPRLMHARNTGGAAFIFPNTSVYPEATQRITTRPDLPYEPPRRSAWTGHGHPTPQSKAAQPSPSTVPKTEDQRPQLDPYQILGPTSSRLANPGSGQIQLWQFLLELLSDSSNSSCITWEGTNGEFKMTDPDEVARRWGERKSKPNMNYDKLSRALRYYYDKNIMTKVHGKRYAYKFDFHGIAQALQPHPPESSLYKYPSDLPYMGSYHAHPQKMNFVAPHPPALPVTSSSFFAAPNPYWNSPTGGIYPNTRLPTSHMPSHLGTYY
# In short: as §1
# ELF1 = ELF1 (Homo sapiens, UniProt P32519 1-619); conditions: protein: recombinant; tags: N-terminal GST; dsDNA, one strand shown
# Sequence of ELF1 (P32519 whole entry): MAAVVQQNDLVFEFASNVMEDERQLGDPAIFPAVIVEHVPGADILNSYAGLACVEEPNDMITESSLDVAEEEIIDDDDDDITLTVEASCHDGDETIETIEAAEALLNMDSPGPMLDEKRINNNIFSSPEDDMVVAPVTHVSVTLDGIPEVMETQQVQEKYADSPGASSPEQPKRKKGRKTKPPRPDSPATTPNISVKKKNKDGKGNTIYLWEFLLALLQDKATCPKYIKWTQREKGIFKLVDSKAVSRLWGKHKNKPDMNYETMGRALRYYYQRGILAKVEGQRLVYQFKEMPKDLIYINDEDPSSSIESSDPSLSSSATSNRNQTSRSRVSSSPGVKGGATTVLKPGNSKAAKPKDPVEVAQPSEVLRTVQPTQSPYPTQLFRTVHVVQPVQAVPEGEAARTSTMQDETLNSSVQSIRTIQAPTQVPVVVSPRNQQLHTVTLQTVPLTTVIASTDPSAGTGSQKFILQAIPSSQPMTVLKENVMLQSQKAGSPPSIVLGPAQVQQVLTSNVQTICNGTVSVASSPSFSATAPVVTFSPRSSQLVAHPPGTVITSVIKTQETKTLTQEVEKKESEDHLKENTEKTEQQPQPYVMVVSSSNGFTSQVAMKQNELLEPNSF
# In short: as §1
# EHF = target: T5, EHF (Homo sapiens, UniProt Q9NZC4 1-300); conditions: protein: recombinant; tags: N-terminal GST; dsDNA, one strand shown
# T5 sequence: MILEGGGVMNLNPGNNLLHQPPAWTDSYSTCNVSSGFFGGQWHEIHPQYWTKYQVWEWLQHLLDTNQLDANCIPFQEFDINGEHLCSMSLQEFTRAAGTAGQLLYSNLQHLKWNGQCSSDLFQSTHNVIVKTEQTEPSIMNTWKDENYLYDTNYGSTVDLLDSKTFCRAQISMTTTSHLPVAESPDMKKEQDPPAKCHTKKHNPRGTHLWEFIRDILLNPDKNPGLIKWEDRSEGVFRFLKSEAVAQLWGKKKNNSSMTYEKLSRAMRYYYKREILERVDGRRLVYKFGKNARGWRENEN
# In short: as §1
# SPI1 = SPI1 (Homo sapiens, UniProt P17947 1-270); conditions: protein: recombinant; tags: N-terminal GST; dsDNA, one strand shown
# In short: as §1
# SPIB = SPIB (Homo sapiens, UniProt Q01892 1-262); conditions: protein: recombinant; tags: N-terminal GST; dsDNA, one strand shown
# Sequence of SPIB (Q01892 whole entry): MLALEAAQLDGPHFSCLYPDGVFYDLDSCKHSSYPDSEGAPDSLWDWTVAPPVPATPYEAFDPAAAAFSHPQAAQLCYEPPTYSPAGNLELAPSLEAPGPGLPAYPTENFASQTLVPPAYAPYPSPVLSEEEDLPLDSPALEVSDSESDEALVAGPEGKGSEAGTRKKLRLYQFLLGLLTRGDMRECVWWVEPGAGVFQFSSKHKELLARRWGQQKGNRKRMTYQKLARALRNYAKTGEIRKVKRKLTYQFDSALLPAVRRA
# In short: as §1
# ELK3 = target: T6, ELK3 (Homo sapiens, UniProt P41970 1-407); conditions: protein: recombinant; tags: N-terminal GST; dsDNA, one strand shown
# T6 sequence: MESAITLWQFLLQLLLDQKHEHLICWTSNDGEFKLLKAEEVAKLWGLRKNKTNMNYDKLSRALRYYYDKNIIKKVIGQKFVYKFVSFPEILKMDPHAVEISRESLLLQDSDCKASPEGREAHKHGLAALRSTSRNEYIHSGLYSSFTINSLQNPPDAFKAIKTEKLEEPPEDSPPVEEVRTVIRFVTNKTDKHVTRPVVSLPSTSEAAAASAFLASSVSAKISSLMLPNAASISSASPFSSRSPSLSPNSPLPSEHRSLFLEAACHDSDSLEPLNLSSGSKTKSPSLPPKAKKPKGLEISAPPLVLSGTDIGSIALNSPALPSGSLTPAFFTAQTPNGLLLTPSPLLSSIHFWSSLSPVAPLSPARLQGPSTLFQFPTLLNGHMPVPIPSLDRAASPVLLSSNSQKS
# In short: as §1
# FEV = target: T7, FEV (Homo sapiens, UniProt Q99581 1-238); conditions: protein: recombinant; tags: N-terminal GST; dsDNA, one strand shown
# T7 sequence: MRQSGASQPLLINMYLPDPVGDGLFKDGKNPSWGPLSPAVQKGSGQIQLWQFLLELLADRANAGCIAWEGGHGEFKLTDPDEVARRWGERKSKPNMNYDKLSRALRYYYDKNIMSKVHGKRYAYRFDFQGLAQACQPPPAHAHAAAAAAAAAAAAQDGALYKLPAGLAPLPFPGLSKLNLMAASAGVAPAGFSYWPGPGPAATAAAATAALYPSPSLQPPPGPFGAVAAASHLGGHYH
# In short: as §1
# ETV5 = ETV5 (Homo sapiens, UniProt P41161 1-510); conditions: protein: recombinant; tags: N-terminal GST; dsDNA, one strand shown
# Sequence of ETV5 (P41161 whole entry): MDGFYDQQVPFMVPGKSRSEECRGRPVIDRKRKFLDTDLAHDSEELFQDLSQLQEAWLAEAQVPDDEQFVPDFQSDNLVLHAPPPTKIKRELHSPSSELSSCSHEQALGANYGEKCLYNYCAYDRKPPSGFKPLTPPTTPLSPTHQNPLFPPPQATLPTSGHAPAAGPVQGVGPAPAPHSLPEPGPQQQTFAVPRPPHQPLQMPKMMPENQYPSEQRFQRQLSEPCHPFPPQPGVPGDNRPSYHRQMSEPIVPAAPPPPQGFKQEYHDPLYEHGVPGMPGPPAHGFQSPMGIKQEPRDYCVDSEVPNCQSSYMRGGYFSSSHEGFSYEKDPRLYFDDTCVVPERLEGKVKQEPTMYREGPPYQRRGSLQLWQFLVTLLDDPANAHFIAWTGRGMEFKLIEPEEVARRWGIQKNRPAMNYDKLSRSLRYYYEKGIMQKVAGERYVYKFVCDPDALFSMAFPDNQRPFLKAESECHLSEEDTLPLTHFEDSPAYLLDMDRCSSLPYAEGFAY
# In short: as §1
# HSF1 = HSF1 (Homo sapiens, UniProt Q00613 1-529); conditions: protein: recombinant; tags: N-terminal GST; chain copies: 3; dsDNA, one strand shown
# Sequence of HSF1 (Q00613 whole entry): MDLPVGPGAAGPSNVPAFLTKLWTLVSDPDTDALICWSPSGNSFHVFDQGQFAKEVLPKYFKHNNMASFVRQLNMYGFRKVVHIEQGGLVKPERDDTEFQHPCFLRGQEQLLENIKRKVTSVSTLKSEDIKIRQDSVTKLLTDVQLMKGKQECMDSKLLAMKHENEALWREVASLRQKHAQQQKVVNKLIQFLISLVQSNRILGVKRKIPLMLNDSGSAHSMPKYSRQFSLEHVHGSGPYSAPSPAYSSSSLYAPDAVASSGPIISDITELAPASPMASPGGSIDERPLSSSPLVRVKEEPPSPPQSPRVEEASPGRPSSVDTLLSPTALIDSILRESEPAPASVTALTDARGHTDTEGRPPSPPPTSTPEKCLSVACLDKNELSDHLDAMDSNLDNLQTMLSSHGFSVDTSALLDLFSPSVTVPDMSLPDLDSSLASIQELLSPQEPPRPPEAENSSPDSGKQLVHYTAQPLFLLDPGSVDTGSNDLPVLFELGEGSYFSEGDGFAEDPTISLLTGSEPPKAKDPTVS
# In short: as §1
# SPIC = target: T8, SPIC (Homo sapiens, UniProt Q8N5J4 1-248); conditions: protein: recombinant; tags: N-terminal GST; dsDNA, one strand shown
# T8 sequence: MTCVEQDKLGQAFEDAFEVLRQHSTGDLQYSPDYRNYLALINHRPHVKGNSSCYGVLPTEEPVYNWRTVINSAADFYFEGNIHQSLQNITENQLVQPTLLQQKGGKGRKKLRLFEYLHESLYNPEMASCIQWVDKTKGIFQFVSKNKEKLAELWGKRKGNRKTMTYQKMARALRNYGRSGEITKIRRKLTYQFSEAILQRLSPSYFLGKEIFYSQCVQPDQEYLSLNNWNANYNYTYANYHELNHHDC
# In short: as §1
# ELF4 = ELF4 (Homo sapiens, UniProt Q99607 1-663); conditions: protein: recombinant; tags: N-terminal GST; dsDNA, one strand shown
# Sequence of ELF4 (Q99607 whole entry): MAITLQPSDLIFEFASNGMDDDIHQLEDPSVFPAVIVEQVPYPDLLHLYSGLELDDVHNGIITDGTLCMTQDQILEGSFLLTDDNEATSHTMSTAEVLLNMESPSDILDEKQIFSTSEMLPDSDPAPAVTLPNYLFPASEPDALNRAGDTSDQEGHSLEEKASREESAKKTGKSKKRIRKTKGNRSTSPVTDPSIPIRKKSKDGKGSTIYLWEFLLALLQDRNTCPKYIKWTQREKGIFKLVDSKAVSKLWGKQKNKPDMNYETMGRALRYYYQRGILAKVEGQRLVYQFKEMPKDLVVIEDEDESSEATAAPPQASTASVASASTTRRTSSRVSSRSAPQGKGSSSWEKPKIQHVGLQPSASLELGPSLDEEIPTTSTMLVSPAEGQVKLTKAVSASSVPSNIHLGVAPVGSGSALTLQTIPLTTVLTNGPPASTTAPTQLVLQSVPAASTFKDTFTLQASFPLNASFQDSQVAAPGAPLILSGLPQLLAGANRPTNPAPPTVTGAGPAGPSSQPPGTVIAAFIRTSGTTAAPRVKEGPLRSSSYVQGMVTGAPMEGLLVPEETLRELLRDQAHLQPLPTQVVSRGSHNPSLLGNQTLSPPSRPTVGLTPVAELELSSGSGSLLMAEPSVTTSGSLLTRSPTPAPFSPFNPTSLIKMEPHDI
# In short: as §1
# ELK4 = target: T9, ELK4 (Homo sapiens, UniProt P28324-2 1-405); conditions: protein: recombinant; tags: N-terminal GST; dsDNA, one strand shown
# T9 sequence: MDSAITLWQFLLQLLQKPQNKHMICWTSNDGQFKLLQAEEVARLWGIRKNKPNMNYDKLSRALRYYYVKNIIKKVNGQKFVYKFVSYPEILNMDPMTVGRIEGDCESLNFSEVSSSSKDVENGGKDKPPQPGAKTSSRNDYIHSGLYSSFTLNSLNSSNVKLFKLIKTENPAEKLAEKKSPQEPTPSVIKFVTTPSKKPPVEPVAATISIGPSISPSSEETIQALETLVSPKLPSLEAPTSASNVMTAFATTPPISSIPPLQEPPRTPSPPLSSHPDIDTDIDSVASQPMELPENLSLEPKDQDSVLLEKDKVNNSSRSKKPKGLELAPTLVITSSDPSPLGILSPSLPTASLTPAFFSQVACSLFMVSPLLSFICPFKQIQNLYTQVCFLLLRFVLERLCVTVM
# In short: as §1
# ETV2 = target: T10, ETV2 (Homo sapiens, UniProt O00321 1-342); conditions: protein: recombinant; tags: N-terminal GST; dsDNA, one strand shown
# T10 sequence: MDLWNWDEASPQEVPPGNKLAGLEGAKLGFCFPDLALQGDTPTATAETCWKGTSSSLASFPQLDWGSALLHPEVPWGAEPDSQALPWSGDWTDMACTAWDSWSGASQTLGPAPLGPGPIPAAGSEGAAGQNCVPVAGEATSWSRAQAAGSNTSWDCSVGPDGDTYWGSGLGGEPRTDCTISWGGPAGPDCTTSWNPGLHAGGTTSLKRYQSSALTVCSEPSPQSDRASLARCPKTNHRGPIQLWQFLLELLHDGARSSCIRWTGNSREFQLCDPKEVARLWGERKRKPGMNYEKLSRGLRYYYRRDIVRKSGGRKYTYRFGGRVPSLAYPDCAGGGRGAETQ
# In short: as §1
# ELF3 = target: T11, ELF3 (Homo sapiens, UniProt P78545 1-371); conditions: protein: recombinant; tags: N-terminal GST; dsDNA, one strand shown
# T11 sequence: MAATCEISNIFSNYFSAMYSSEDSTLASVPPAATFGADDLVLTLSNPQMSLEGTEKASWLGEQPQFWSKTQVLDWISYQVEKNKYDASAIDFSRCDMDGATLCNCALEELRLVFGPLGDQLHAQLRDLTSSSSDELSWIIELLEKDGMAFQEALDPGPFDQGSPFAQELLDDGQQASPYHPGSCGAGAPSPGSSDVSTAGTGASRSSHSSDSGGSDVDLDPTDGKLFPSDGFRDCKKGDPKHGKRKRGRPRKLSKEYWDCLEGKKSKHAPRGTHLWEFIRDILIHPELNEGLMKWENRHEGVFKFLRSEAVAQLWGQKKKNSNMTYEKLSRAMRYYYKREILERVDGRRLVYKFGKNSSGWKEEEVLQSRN
# In short: as §1
# CRX = CRX (Homo sapiens, UniProt O43186 1-299); conditions: protein: recombinant; tags: N-terminal GST; dsDNA, one strand shown
# Sequence of CRX (O43186 whole entry): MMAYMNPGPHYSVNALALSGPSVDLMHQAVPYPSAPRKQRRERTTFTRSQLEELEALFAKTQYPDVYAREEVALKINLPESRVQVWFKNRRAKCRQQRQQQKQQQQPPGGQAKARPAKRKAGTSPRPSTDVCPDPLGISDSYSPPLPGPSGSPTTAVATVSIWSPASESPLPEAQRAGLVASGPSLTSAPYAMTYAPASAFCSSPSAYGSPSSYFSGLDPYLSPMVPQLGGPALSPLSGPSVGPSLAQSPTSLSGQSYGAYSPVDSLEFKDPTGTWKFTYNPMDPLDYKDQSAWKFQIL
# In short: as §1
# ETV1 = ETV1 (Homo sapiens, UniProt P50549 1-477); conditions: protein: recombinant; tags: N-terminal GST; dsDNA, one strand shown
# Sequence of ETV1 (P50549 whole entry): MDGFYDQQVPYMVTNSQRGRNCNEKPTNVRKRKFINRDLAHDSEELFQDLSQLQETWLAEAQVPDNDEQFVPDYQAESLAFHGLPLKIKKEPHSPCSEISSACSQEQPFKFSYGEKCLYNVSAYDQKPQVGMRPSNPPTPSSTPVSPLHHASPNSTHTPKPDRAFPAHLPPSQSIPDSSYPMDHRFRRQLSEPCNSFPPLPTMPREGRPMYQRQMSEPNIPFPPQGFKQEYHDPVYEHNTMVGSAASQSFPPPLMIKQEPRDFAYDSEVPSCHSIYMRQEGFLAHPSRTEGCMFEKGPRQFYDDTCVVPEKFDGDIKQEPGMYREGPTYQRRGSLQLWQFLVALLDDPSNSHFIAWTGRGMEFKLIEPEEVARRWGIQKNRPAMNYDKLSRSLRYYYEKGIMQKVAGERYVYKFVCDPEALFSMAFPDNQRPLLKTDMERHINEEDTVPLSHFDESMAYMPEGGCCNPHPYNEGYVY
# In short: as §1
sequence,measurement,setting,value
TGTGCT,binding signal,FLI1,"1.13 fold enrichment (6-mer frequency, TF over GST control)"
same,binding signal,ELK1,"1.23 fold enrichment (6-mer frequency, TF over GST control)"
same,binding signal,GABPA,"1.24 fold enrichment (6-mer frequency, TF over GST control)"
same,binding signal,ERG,"1.23 fold enrichment (6-mer frequency, TF over GST control)"
same,binding signal,ELF1,"1.2 fold enrichment (6-mer frequency, TF over GST control)"
same,binding signal,EHF,"1.11 fold enrichment (6-mer frequency, TF over GST control)"
same,binding signal,SPI1,"1.24 fold enrichment (6-mer frequency, TF over GST control)"
same,binding signal,SPIB,"1.14 fold enrichment (6-mer frequency, TF over GST control)"
same,binding signal,ELK3,"1.16 fold enrichment (6-mer frequency, TF over GST control)"
same,binding signal,FEV,"1.25 fold enrichment (6-mer frequency, TF over GST control)"
same,binding signal,ETV5,"1.18 fold enrichment (6-mer frequency, TF over GST control)"
same,binding signal,HSF1,"1.15 fold enrichment (6-mer frequency, TF over GST control)"
same,binding signal,SPIC,"1.35 fold enrichment (6-mer frequency, TF over GST control)"
same,binding signal,ELF4,"1.17 fold enrichment (6-mer frequency, TF over GST control)"
same,binding signal,ELK4,"1.17 fold enrichment (6-mer frequency, TF over GST control)"
same,binding signal,ETV2,"1.21 fold enrichment (6-mer frequency, TF over GST control)"
same,binding signal,ELF3,"1.27 fold enrichment (6-mer frequency, TF over GST control)"
same,binding signal,CRX,"1.1 fold enrichment (6-mer frequency, TF over GST control)"
same,binding signal,ETV1,"1.18 fold enrichment (6-mer frequency, TF over GST control)"
